Results reported in PubChem BioAssay AID750 (Sanford-Burnham Center for Chemical Genomics, 2007).
In all, about 86,000 compounds went through this assay and about 140 (0.16%) were called active.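 How the source made its calls: active means activation factor of at least 2 for MT1-MMP transcription at 10 µM; inactive means the rest.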 What follows is part of a selection rich in actives, with near analogues and random picks from the rest.

Assay: MT1-MMP promoter reporter activation – cell-based, luciferase luminescence, primary screen (AID 750)
Settings: HT1080 MT1-MMP promoter luciferase reporter, overnight, at 10 µM, stronger effect = higher value

**Q.** With `CCS(=O)(=O)Nc1ccc(C2=NN(S(=O)(=O)c3ccc(F)cc3)C(c3ccco3)C2)cc1` (stereo not given) as the compound, how does the activation factor read?
**A.** Its activation factor is 1.1 (inactive).

**Q.** With `COc1cc(OC)cc(-c2cc3nc(C4CCN(C(=O)OC(C)(C)C)CC4)cc(=O)n3[nH]2)c1` as the compound, how does the activation factor read?
**A.** The activation factor was 1.1 (inactive).

**Q.** For `CC(C)C(NC(=O)c1ccc(Cl)cc1)C(=O)O` (stereo not given), which activation factor is on record?
**A.** Its activation factor is 1.1 (inactive).

**Q.** Which activation factor does the source give for `O=C(NCCN1CCN(Cc2ccccc2)CC1)c1cc2c(=O)[nH]c3ccccc3c2s1` here?
**A.** The activation factor was 1 (inactive).

**Q.** For `CCOC(=O)c1ccc2c(c1)nc(C)n2CC`, which activation factor is on record?
**A.** The activation factor was 1.6 (inactive).

**Q.** For `Cc1cccc(-n2ncc3c(N4CCc5ccccc54)ncnc32)c1`, which activation factor is on record?
**A.** Its activation factor is 1.5 (inactive).

**Q.** For `COc1ccccc1NC(=O)CC(NCCN(C)C)C(=O)O` (stereo not given), which activation factor is on record?
**A.** The activation factor was 1 (inactive).

**Q.** For `CS(=O)(=O)N1CCN(c2cccc(Cl)n2)CC1`, which activation factor is on record?
**A.** The activation factor was 1.2 (inactive).

**Q.** Which activation factor does the source give for `O=C(O)CSCc1ccc(C(=O)O)o1` here?
**A.** Its activation factor is 1.2 (inactive).

**Q.** Which activation factor does the source give for `O=C(CN1C(=O)C2C3C=CC(C3)C2C1=O)Nc1nc(-c2ccccn2)cs1` (stereo not given) here?
**A.** The activation factor was 1.2 (inactive).

**Q.** Which activation factor does the source give for `CCn1c(SCC(=O)Nc2nc(C)cs2)nnc1C(C)NC(=O)c1ccccc1` (stereo not given) here?
**A.** Its activation factor is 1.3 (inactive).

**Q.** For `CC(Nc1nc(N2CCCC2)nc2ccccc12)c1ccccc1` (stereo not given), which activation factor is on record?
**A.** Its activation factor is 1.1 (inactive).

**Q.** For `Cc1cc2nc(SCCN3CCOCC3)[nH]c2cc1C`, which activation factor is on record?
**A.** The activation factor was 2 (active).

**Q.** Which activation factor does the source give for `Cn1c(SCC(=O)NC2CCCCC2)nnc1-c1cc2ccccc2o1` here?
**A.** Its activation factor is 1.4 (inactive).

**Q.** Which activation factor does the source give for `Cc1ccc(OCC(=O)N2CCN(C(=O)c3cccnc3)CC2)cc1` here?
**A.** Its activation factor is 1 (inactive).

**Q.** Which activation factor does the source give for `O=C(Nc1nccs1)c1cc(S(=O)(=O)N2CCOCC2)c(Cl)cc1Cl` here?
**A.** Its activation factor is 1 (inactive).

**Q.** With `COc1ccc(C(CC(=O)O)NC(=O)Cc2ccccc2)cc1` (stereo not given) as the compound, how does the activation factor read?
**A.** Its activation factor is 1.2 (inactive).

**Q.** Which activation factor does the source give for `O=C(/C=C/c1ccc(Cl)cc1Cl)c1cccnc1` here?
**A.** The activation factor was 1 (inactive).

**Q.** With `CCN1CCN(C(=O)c2cc3cc4ccc(OC)cc4nc3s2)CC1` as the compound, how does the activation factor read?
**A.** Its activation factor is 1.3 (inactive).

**Q.** Which activation factor does the source give for `O=C(CN1CCN(C(=O)c2ccco2)CC1)Nc1ccc2c(c1)OCO2` here?
**A.** Its activation factor is 1.4 (inactive).

**Q.** With `CCOCN(C(=O)Cn1c(C(C)O)nc2ccccc21)c1c(C)cccc1CC` (stereo not given) as the compound, how does the activation factor read?
**A.** The activation factor was 1.2 (inactive).

**Q.** With `CC1=NN(C(C)C)C(=O)C1` as the compound, how does the activation factor read?
**A.** Its activation factor is 1.2 (inactive).

**Q.** Which activation factor does the source give for `COc1ccc(OC)c(-n2nnnc2SCC(=O)Nc2cc(C)ccc2OC)c1` here?
**A.** The activation factor was 1 (inactive).

**Q.** Which activation factor does the source give for `CN(C)c1nc(N)nc(CSc2ccccn2)n1` here?
**A.** Its activation factor is 1.1 (inactive).

**Q.** With `O=C(COc1ccc(Cl)cc1)NCCSc1ccccc1` as the compound, how does the activation factor read?
**A.** The activation factor was 1.2 (inactive).

**Q.** For `CC1CCN(C(=O)CN(c2ccc(Oc3ccccc3)cc2)S(C)(=O)=O)CC1`, which activation factor is on record?
**A.** Its activation factor is 1 (inactive).

**Q.** Which activation factor does the source give for `CC1CN(S(=O)(=O)c2ccccc2)C(C)CN1S(=O)(=O)c1ccccc1` (stereo not given) here?
**A.** Its activation factor is 1.3 (inactive).

**Q.** Which activation factor does the source give for `CCOc1ccc(C(=O)NC(C(=O)NCc2ccccn2)C(C)C)cc1` (stereo not given) here?
**A.** Its activation factor is 1.3 (inactive).

**Q.** With `O=c1[nH]c(SCc2ccccc2)nnc1-c1ccccc1` as the compound, how does the activation factor read?
**A.** The activation factor was 1.1 (inactive).

**Q.** For `CC1(C)N=C(c2ccccn2)C(C)(C)N1O`, which activation factor is on record?
**A.** The activation factor was 1 (inactive).

**Q.** With `O=C1C2N=NN(CC(=O)N3N=C(c4cccc5ccccc45)CC3c3ccccc3)C2C(=O)N1c1ccccc1` (stereo not given) as the compound, how does the activation factor read?
**A.** Its activation factor is 1.2 (inactive).

**Q.** For `O=C(NCCSCc1ccccc1)c1ccc(Cl)c(S(=O)(=O)N2CCOCC2)c1`, which activation factor is on record?
**A.** The activation factor was 1.1 (inactive).

**Q.** Which activation factor does the source give for `CCC(C)NC(=O)C1CCCN(C(=O)NC2CCCCC2)C1` (stereo not given) here?
**A.** Its activation factor is 1.2 (inactive).

**Q.** With `O=C(NC(=O)c1ccccc1)NC(=O)c1ccccc1` as the compound, how does the activation factor read?
**A.** The activation factor was 1 (inactive).

**Q.** For `Cc1ccc2c(c1)c1ncnc(N3CCc4ccccc4C3)c1n2C`, which activation factor is on record?
**A.** The activation factor was 2 (active).

**Q.** For `COC(=O)[C@@]1(Cc2ccccc2)C=C[C@@H](C)N1`, which activation factor is on record?
**A.** The activation factor was 1.2 (inactive).

**Q.** For `c1ccc2[nH]c(NCCN3CCOCC3)nc2c1`, which activation factor is on record?
**A.** The activation factor was 1.1 (inactive).

**Q.** Which activation factor does the source give for `COc1ccc(C2=NOC3(CC(=O)N(c4ccc(Cl)cc4)C3=O)C2)c(OC)c1` (stereo not given) here?
**A.** Its activation factor is 1 (inactive).

**Q.** For `CC1CCC2(CC1)NC(=O)N(CC(=O)c1cccn1C)C2=O` (stereo not given), which activation factor is on record?
**A.** The activation factor was 1.2 (inactive).

**Q.** Which activation factor does the source give for `CCOC(=O)c1c(C)nc2c(c1C)c(=O)oc1ccccc12` here?
**A.** Its activation factor is 1.1 (inactive).
